# Source: PubChem BioAssay AID504832 (National Center for Advancing Translational Sciences (NCATS), 2011)
# About 18,000 (5.8%) of roughly 310,000 compounds were called active. A call without a number means that no potency is given here. Another 22% or so got no clear call; they are omitted. The call rests on the fitted dose curve; in most records, active means well fitted inhibition curve with a large enough effect; inconclusive means small, poorly fitted or top-dose-only effect, or another doubt; inactive means no such curve, though single readings can be large or run the other way. For the sample, actives were picked, then their nearest neighbours and some compounds at random.
# Experiment: Primary qHTS for delayed death inhibitors of the malarial parasite plastid, 48 hour incubation
# Settings: P. falciparum luciferase growth in erythrocytes; series mostly up to 28.7 µM
# Description: The goal of this screen is to discover new antimalarial compounds that act by inhibiting the development of the apicoplast in the malarial parasite Plasmodium falciparum. The biochemical processes that make this organelle essential for erythrocytic stage parasites are not well understood. However, antibiotics such as azithromycin and tetracycline, which target the apicoplast translational machinery, have a potent antimalarial effect.
# We have developed a cell-based assay that measures parasite growth based on the expression of an integrated copy of a firefly luciferase reporter. To detect small molecules that cause this "delayed death" phenotype, erythrocytes infected with the luciferase-expressing parasites were incubated with compounds for either one or two generations, corresponding to 48 and 96 hours, respectively. Compounds that inhibit parasite growth in the second generation, but not the first, should be enriched in antimalarials that target the apicoplast. Growth inhibition is detected by a decrease in luciferase activity.
# Assay Provider: David Fidock and Eric Ekland, Columbia University
# Keywords: NIH Roadmap, MLPCN, MLI, MLSMR, qHTS, NCGC, qHTS, malaria, luciferase, viability
# Four microliters of culture medium (RPMI 1640 with 0.5% w/v Albumax (GIBCO), 24 mM sodium bicarbonate and 10 ug/mL gentamycin) were dispensed by a Multi-drop Combi into white solid 1536-well plates (Grenier) and 23 nL compound was added by a pin tool. Four microliters of infected erythrocytes (2% hematocrit, 0.1% parasitemia final concentration) in culture medium were dispensed and the plates incubated for 48 hours at 37 C in 5% CO2. Two microliters of luciferase detection reagent was added and luminescence was detected by a ViewLux (PerkinElmer) reader.
# Potency means the concentration at half of the fitted maximal effect.
row,Compound,Potency
1,Cc1ccc(S(=O)(=O)N2CCC(C(=O)OCC(=O)N(C)c3ccccc3)CC2)cc1C,inactive
2,O=C(NCCN1CCCC(O)C1)c1cc(COc2c(F)cccc2F)on1 (stereo unspecified),inactive
3,CCCCn1c(=O)c(C(C)=O)c(O)c2ccccc21,inactive
4,CCOc1ccc(N(C)Cc2cc(=O)oc3ccc(OC)cc23)cc1,inactive
5,O=C(COC(=O)c1ccccc1)Nc1ccc(Cl)cc1C(=O)c1ccccc1,inactive
6,COCCNC(=O)c1ccc2nc(Cc3ccc(OC)c(OC)c3)oc2c1,inactive
7,Cc1ccc(-c2nnn(CC(=O)N(CCO)C(C(=O)NC(C)(C)C)c3ccncc3)n2)cc1 (stereo unspecified),inactive
8,COC(=O)C1=C(c2ccc3ccccc3c2)C[C@@H]2CC[C@H]1N2C(=O)NCCO,inactive
9,CCCn1c(N)c(C(=O)CSc2nnc3n2CCCCC3)c(=O)[nH]c1=O,inactive
10,Cc1ccc(CSc2nsc(C)c2C#N)cc1,inactive
11,COc1ccc(CCN2CC(C(=O)NCCN3CCNC3=O)CCC2=O)cc1 (stereo unspecified),inactive
12,CN1CCN(C(CNS(=O)(=O)c2cccs2)c2cccnc2)CC1 (stereo unspecified),inactive
13,O=C(NCc1ccncc1)c1ccc(NS(=O)(=O)c2cccc([N+](=O)[O-])c2)cc1,inactive
14,CC(C)[C@@H](C(=O)O)N(Cc1cccc(CN([C@H](C(=O)O)C(C)C)S(C)(=O)=O)c1)S(C)(=O)=O,inactive
15,CCN(CC)c1ccc([N+](=O)[O-])cc1C(=O)O,inactive
16,COc1ccccc1C(=O)COC(=O)CNS(=O)(=O)c1ccc(NC(C)=O)cc1,inactive
17,CCC1CCCCN1CCCNC(=O)Cn1nc(-c2ccccc2)ccc1=O (stereo unspecified),inactive
18,COc1ccc(Nc2nnc(C)c3ccccc23)cc1,inactive
19,COc1ccc([C@H]2CC(=O)C=C(/C=C/c3ccccc3)C2)cc1,inactive
20,Cc1ccc(Cl)c(OCC(=O)N2CCc3ccccc3C2)c1,inactive
21,CC(C)c1nc(SCC(=O)Nc2cccc(C(=O)O)c2)c2c3c(sc2n1)CCCC3,inactive
22,CCO[C@@H]1OC(C(=O)N2CCOCC2)=C[C@H](C)[C@H]1CCCO,inactive
23,COc1ccc(NC(=O)CN(C)CC(=O)Nc2cccc(C(F)(F)F)c2)cc1,inactive
24,COc1cc(OC)cc(C(=O)NCC(=O)N2CCCCCCC2)c1,inactive

row,Compound,Potency
1,CN1C(C(=O)NCc2ccco2)CC2Cn3c(nc4ccccc43)C21 (stereo unspecified),inactive
2,O=C(CN1C(=O)C2C3CCC(C3)C2C1=O)Oc1ccc2ccccc2c1 (stereo unspecified),inactive
3,CC(C)[C@@H]1COC(c2cccc(C3=N[C@H](C(C)C)CO3)c2)=N1,inactive
4,COc1cccc2sc(N(CCCN(C)C)C(=O)CCS(=O)(=O)c3ccccc3)nc12,inactive
5,COc1cc(C(=O)N2CCN(C/C=C/c3ccccc3)CC2)cc(OC)c1C,10.4 µM (active)
6,Clc1ccc2nc3c(c(-c4ccccc4)c2c1)CNCC3,13.1 µM (active)
7,N#Cc1cccc(NC(=O)CN2CCCCCC2)c1,inactive
8,Cc1nnc(SCC(=O)Nc2cccc(N)c2)n1-c1ccccc1,inactive
9,CC(=O)c1ccc(NC(=S)N(Cc2ccccc2)C(C)C2CC2)cc1 (stereo unspecified),13.1 µM (active)
10,Cc1cccc(OP(=O)(Oc2cccc(C)c2)OC(c2ccccc2)C(F)(F)F)c1 (stereo unspecified),10.4 µM (active)
11,CCCC1(C(=O)OC)NC(c2ccco2)C2C(=O)N(C)C(=O)C21 (stereo unspecified),inactive
12,CCCn1c(N)c(C(=O)CSc2nc3ccccc3c(=O)n2-c2ccc(OC)cc2)c(=O)[nH]c1=O,inactive
13,COCCOC(=O)C1=C(C)Nc2nc(C)nn2C1c1ccccc1 (stereo unspecified),inactive
14,O=C(Nc1cccc(-c2nc3ccccc3[nH]2)c1)c1ccc(C(=O)Nc2cccc(-c3nc4ccccc4[nH]3)c2)cc1,0.37 µM (active)
15,C=CCn1c(SCC(=O)NCCCO)nc2sc3c(c2c1=O)CCC3,inactive
16,O=C(CCNC(=O)c1ccccc1)Nc1nc2ccccc2s1,inactive
17,Cc1cc(NCc2ccco2)n2c(nc3ccccc32)c1C#N,4.15 µM (active)
18,CCOC(=O)c1[nH]cnc1C(=O)Nc1ccccc1C,inactive
19,Cc1cccc2cc(CN(C(=O)c3cccs3)c3ccccc3)c(=O)[nH]c12,inactive
20,Cc1cccc(C)c1NC(=O)N1CC(C)OC(C)C1 (stereo unspecified),inactive
21,CCC1CCCCN1CCCNC(=O)c1cc2c(Cl)nc3ccccc3c2s1 (stereo unspecified),11.7 µM (active)
22,O=C(NCC1(N2CCCCC2)CCCCC1)c1ccc(NS(=O)(=O)c2ccc(F)cc2)cc1,14.7 µM (active)
23,COc1cc(C(C(=O)NC2CCCC2)N(Cc2ccccc2)C(=O)c2snc(C(N)=O)c2N)ccc1O (stereo unspecified),inactive
24,CCc1ccc(NC(=O)CCNS(=O)(=O)c2cccs2)cc1,inactive

row,Compound,Potency
1,C=C(C)COc1ccc(-c2n[nH]c(C)c2-c2ccccc2)c(O)c1,1.85 µM (active)
2,Cc1cc(OCC(=O)N(C)c2c(N)n(Cc3ccccc3)c(=O)[nH]c2=O)c(C(C)C)cc1Cl,inactive
3,Cc1cccc(NC(=S)NCCc2ccc(Cl)cc2)c1C,2.94 µM (active)
4,OCC[C@H]1C[C@@H](O)[C@H](O)[C@]2(OCCCc3ccccc32)O1,inactive
5,CC(=O)OC(COc1ccc(F)cc1)Cn1cnc2ccccc21 (stereo unspecified),inactive
6,CCOC(=O)c1cnc2ccc(F)cc2c1Nc1ccc2c(c1)OCCO2,9.28 µM (active)
7,Cn1nc([N+](=O)[O-])nc1Sc1ccc(C(C)(C)C)cc1,13.1 µM (active)
8,C#CCOCCOCCOCCNc1nc(N2CCN(C(=O)[C@H](CCC(=O)O)n3cc(C(N)CO)nn3)CC2)nc(N2CCN(C(=O)[C@H](CCCCN)n3cc(C(N)[C@H](C)CC)nn3)CC2)n1 (stereo partly specified),inactive
9,CCCOc1ccccc1C(=O)NCCCC(=O)O,inactive
10,Cc1c(C(=O)N2CCCC2)c(S(=O)(=O)NCC(C)c2ccccc2)c(C)n1C (stereo unspecified),inactive
11,NS(=O)(=O)c1ccc(CCNC(=O)CN2C(=O)c3ccccc3S2(=O)=O)cc1,inactive
12,CCCCOC(=O)c1[nH]c(C)c(C(=O)OC)c1C,inactive
13,C#CCOCCOCCOCCNc1nc(N2CCN(C(=O)[C@H](CCC(=O)O)n3cc(C(N)CO)nn3)CC2)nc(N2CCN(C(=O)[C@H](CCCCN)n3cc(C(N)CC(C)C)nn3)CC2)n1 (stereo partly specified),inactive
14,COc1ccc(-c2cc(C(=O)N3CCN(c4ccc(F)cc4)CC3)no2)cc1,inactive
15,COc1cc(C2/C(=C(\O)c3ccc4c(c3)CC(C)O4)C(=O)C(=O)N2c2nnc(C)s2)cc(OC)c1OC (stereo unspecified),inactive
16,CCC(=O)N1CCCc2ccccc21,inactive
17,O=C(CN(CC1CCCO1)C(=O)CNS(=O)(=O)c1ccc(Cl)cc1)NCc1ccccc1 (stereo unspecified),inactive
18,O=C(Nc1cccc(C(F)(F)F)c1)c1ccc(N2CCNCC2)c([N+](=O)[O-])c1,2.62 µM (active)
19,CC(=O)Nc1ccc(-c2nc3ccccc3o2)cc1,inactive
20,COc1ccc(C2=NS(=O)(=O)N(C)C(C(=O)N3CCCCC3)=C2)cc1,inactive
21,O=C(CCNS(=O)(=O)c1ccccc1)Nc1ccc(Cl)cc1C(=O)c1ccccc1,11.7 µM (active)
22,COc1ccc(N2CCN(S(=O)(=O)c3ccc4c(c3)N(C(C)=O)CCO4)CC2)cc1,inactive
23,O=C(O)[C@@H](S)[C@H](S)C(=O)O,4.26 µM (active)
